# Test results as given in PMC8384837, “Expanding the binding specificity for RNA recognition by a PUF domain”.
# Changes are numbered by the printed parent chain.
# Tests used:
# Test in all cases: yeast three-hybrid, YBZ-1, SC-Leu-His + 0.5 mM 3-AT, 4 days
# Conditions in all cases: tags: N-Gal4 AD-HA kept; label: inside an RPR1-promoter hybrid RNA with tandem MS2 sites; ssRNA
# [1] = target: T1, PUM1 PUF domain R6-VWS (Homo sapiens, UniProt Q14671 828-1176, N1043V;Y1044W;Q1047S)
# T1 sequence: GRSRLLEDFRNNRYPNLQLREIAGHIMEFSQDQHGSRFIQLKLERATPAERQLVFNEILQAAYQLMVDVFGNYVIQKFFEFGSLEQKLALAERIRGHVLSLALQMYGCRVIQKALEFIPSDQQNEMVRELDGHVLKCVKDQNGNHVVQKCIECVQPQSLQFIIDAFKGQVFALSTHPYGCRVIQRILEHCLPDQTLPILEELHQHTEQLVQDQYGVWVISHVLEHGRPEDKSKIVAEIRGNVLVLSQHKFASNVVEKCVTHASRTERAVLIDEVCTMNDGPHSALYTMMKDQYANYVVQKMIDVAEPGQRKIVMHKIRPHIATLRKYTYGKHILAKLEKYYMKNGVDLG
# Procedure, shortened: (§1)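 Pumilio-1 PUF domain libraries, randomized (NNK) at the three base-contacting residues of each repeat, were co-expressed with matching RNA elements from a centromeric plasmid in strain YBZ-1 (LexA–MS2 coat fusion, HIS3 reporter). Transformants were plated on SC-Leu (input) and SC-Leu-His + 0.5 mM 3-AT (selection) for four days, and repeat regions were PCR-amplified and Illumina-sequenced. The interaction score is the log2 change in variant frequency from input to selection, with pseudocount 1 where absent.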
# [2] = target: PUM1 PUF domain R1-YFR (Homo sapiens, UniProt Q14671 828-1176, S863Y;R864F;Q867R)
# Procedure, shortened: as §1
# [3] = target: PUM1 PUF domain R4-VPS (Homo sapiens, UniProt Q14671 828-1176, N971V;H972P;Q975S)
# Procedure, shortened: as §1
# [4] = target: PUM1 PUF domain R4-SNS (Homo sapiens, UniProt Q14671 828-1176, N971S;H972N;Q975S)
# Procedure, shortened: as §1
# [5] = target: PUM1 PUF domain R4-VCA (Homo sapiens, UniProt Q14671 828-1176, N971V;H972C;Q975A)
# Procedure, shortened: as §1
# [6] = target: PUM1 PUF domain R5-KHI (Homo sapiens, UniProt Q14671 828-1176, C1007K;R1008H;Q1011I)
# Procedure, shortened: as §1
# [7] = target: PUM1 PUF domain R7-RYP (Homo sapiens, UniProt Q14671 828-1176, S1079R;N1080Y;E1083P)
# Procedure, shortened: as §1
# [8] = target: PUM1 PUF domain R3-CRC (Homo sapiens, UniProt Q14671 828-1176, Q939C)
# Procedure, shortened: as §1
# [9] = target: PUM1 PUF domain R3-CRA (Homo sapiens, UniProt Q14671 828-1176, Q939A)
# Procedure, shortened: as §1
# [10] = target: PUM1 PUF domain R3-SIR (Homo sapiens, UniProt Q14671 828-1176, C935S;R936I;Q939R)
# Procedure, shortened: as §1
# [11] = target: PUM1 PUF domain R1-NYS (Homo sapiens, UniProt Q14671 828-1176, S863N;R864Y;Q867S)
# Procedure, shortened: as §1
# [12] = target: PUM1 PUF domain R8-NWR (Homo sapiens, UniProt Q14671 828-1176, Y1123W;Q1126R)
# Procedure, shortened: as §1
# [13] = target: T2, PUM1 PUF domain R6-LWK (Homo sapiens, UniProt Q14671 828-1176, N1043L;Y1044W;Q1047K)
# T2 sequence: T1 sequence with V216L, S220K
# Procedure, shortened: as §1
# [14] = target: T3, PUM1 PUF domain R6-CWI (Homo sapiens, UniProt Q14671 828-1176, N1043C;Y1044W;Q1047I)
# T3 sequence: T1 sequence with V216C, S220I
# Procedure, shortened: as §1
# [15] = target: PUM1 PUF domain R5-YNG (Homo sapiens, UniProt Q14671 828-1176, C1007Y;R1008N;Q1011G)
# Procedure, shortened: as §1
# [16] = target: PUM1 PUF domain R5-TYF (Homo sapiens, UniProt Q14671 828-1176, C1007T;R1008Y;Q1011F)
# Procedure, shortened: as §1
# [17] = target: PUM1 PUF domain R8-IRR (Homo sapiens, UniProt Q14671 828-1176, N1122I;Y1123R;Q1126R)
# Procedure, shortened: as §1
# [18] = target: PUM1 PUF domain R5-NAR (Homo sapiens, UniProt Q14671 828-1176, C1007N;R1008A;Q1011R)
# Procedure, shortened: as §1
# [19] = target: PUM1 PUF domain R5-KTC (Homo sapiens, UniProt Q14671 828-1176, C1007K;R1008T;Q1011C)
# Procedure, shortened: as §1
# [20] = target: PUM1 PUF domain R5-RKD (Homo sapiens, UniProt Q14671 828-1176, C1007R;R1008K;Q1011D)
# Procedure, shortened: as §1
sequence,measurement,setting,value
GGCUAGAACUAGUGGAUCCCCCGGCGCCCGGCGGCUCGAGCCCGGGUAAGUGAAAAUAGUCUGCAUGCCGCCGGGCGCCAUGCCUGCAGGUCGACUCUAGAAAACAUG,binding signal,[1],7.2 log2 enrichment (interaction score)
GGCUAGAACUAGUGGAUCCCCCGGCGCCCGGCGGCUCGAGCCCGGGUAAGUGUAAAUGGUCUGCAUGCCGCCGGGCGCCAUGCCUGCAGGUCGACUCUAGAAAACAUG,binding signal,[2],2.6 log2 enrichment (interaction score)
GGCUAGAACUAGUGGAUCCCCCGGCGCCCGGCGGCUCGAGCCCGGGUAAGUGUAUAUAGUCUGCAUGCCGCCGGGCGCCAUGCCUGCAGGUCGACUCUAGAAAACAUG,binding signal,[3],2.93 log2 enrichment (interaction score)
same,binding signal,[4],2.15 log2 enrichment (interaction score)
same,binding signal,[5],2.82 log2 enrichment (interaction score)
GGCUAGAACUAGUGGAUCCCCCGGCGCCCGGCGGCUCGAGCCCGGGUAAGUGUGAAUAGUCUGCAUGCCGCCGGGCGCCAUGCCUGCAGGUCGACUCUAGAAAACAUG,binding signal,[6],4.47 log2 enrichment (interaction score)
GGCUAGAACUAGUGGAUCCCCCGGCGCCCGGCGGCUCGAGCCCGGGUAAGUCUAAAUAGUCUGCAUGCCGCCGGGCGCCAUGCCUGCAGGUCGACUCUAGAAAACAUG,binding signal,[7],5.27 log2 enrichment (interaction score)
GGCUAGAACUAGUGGAUCCCCCGGCGCCCGGCGGCUCGAGCCCGGGUAAGUGUACAUAGUCUGCAUGCCGCCGGGCGCCAUGCCUGCAGGUCGACUCUAGAAAACAUG,binding signal,[3],2.28 log2 enrichment (interaction score)
same,binding signal,[4],0.99 log2 enrichment (interaction score)
GGCUAGAACUAGUGGAUCCCCCGGCGCCCGGCGGCUCGAGCCCGGGUAAGUGUAAGUAGUCUGCAUGCCGCCGGGCGCCAUGCCUGCAGGUCGACUCUAGAAAACAUG,binding signal,[8],2.62 log2 enrichment (interaction score)
same,binding signal,[9],1.42 log2 enrichment (interaction score)
same,binding signal,[10],2.77 log2 enrichment (interaction score)
GGCUAGAACUAGUGGAUCCCCCGGCGCCCGGCGGCUCGAGCCCGGGUAAGUGUAAUUAGUCUGCAUGCCGCCGGGCGCCAUGCCUGCAGGUCGACUCUAGAAAACAUG,binding signal,[8],2.22 log2 enrichment (interaction score)
same,binding signal,[10],1.21 log2 enrichment (interaction score)
GGCUAGAACUAGUGGAUCCCCCGGCGCCCGGCGGCUCGAGCCCGGGUAAGUGUAAAUUGUCUGCAUGCCGCCGGGCGCCAUGCCUGCAGGUCGACUCUAGAAAACAUG,binding signal,[11],3.41 log2 enrichment (interaction score)
same,binding signal,[2],6.74 log2 enrichment (interaction score)
GGCUAGAACUAGUGGAUCCCCCGGCGCCCGGCGGCUCGAGCCCGGGUAAGUGUAAAUAGUCUGCAUGCCGCCGGGCGCCAUGCCUGCAGGUCGACUCUAGAAAACAUG,binding signal,[8],2.51 log2 enrichment (interaction score)
same,binding signal,[3],1.66 log2 enrichment (interaction score)
same,binding signal,[12],2.23 log2 enrichment (interaction score)
same,binding signal,[13],5.88 log2 enrichment (interaction score)
same,binding signal,[1],2.66 log2 enrichment (interaction score)
same,binding signal,[4],2.68 log2 enrichment (interaction score)
same,binding signal,[11],2.51 log2 enrichment (interaction score)
same,binding signal,[14],4.75 log2 enrichment (interaction score)
same,binding signal,[15],2.79 log2 enrichment (interaction score)
same,binding signal,[16],2.88 log2 enrichment (interaction score)
same,binding signal,[9],2.9 log2 enrichment (interaction score)
same,binding signal,[17],1.39 log2 enrichment (interaction score)
GGCUAGAACUAGUGGAUCCCCCGGCGCCCGGCGGCUCGAGCCCGGGUAAGCGUAAAUAGUCUGCAUGCCGCCGGGCGCCAUGCCUGCAGGUCGACUCUAGAAAACAUG,binding signal,[12],3.79 log2 enrichment (interaction score)
same,binding signal,[17],2.44 log2 enrichment (interaction score)
GGCUAGAACUAGUGGAUCCCCCGGCGCCCGGCGGCUCGAGCCCGGGUAAGUGUCAAUAGUCUGCAUGCCGCCGGGCGCCAUGCCUGCAGGUCGACUCUAGAAAACAUG,binding signal,[18],4.29 log2 enrichment (interaction score)
same,binding signal,[19],4.69 log2 enrichment (interaction score)
same,binding signal,[20],4.06 log2 enrichment (interaction score)
GGCUAGAACUAGUGGAUCCCCCGGCGCCCGGCGGCUCGAGCCCGGGUAAGUGUUAAUAGUCUGCAUGCCGCCGGGCGCCAUGCCUGCAGGUCGACUCUAGAAAACAUG,binding signal,[16],1.26 log2 enrichment (interaction score)
